molecular target: AMP-activated protein kinase, AMPK (Homo sapiens) (UniProt P54646+O43741+P54619+Q9UGJ0+Q9Y478+Q13131+Q9UGI9); experiment: AMP-dependent Kinase enzyme assay. An in vitro enzyme assay that detects ADP turnover that is directly proportional to AMPK activity. This uses naive AMPK that is activated during the assay with MK-8722; assay type: functional; parameters: scale not given: direction of the effect not stated beside the values; details: 30 µM

SMILES | Percent Effect
CC(C)(C)c1cn2c(n1)C(CNCc1cnn3ccccc13)CCC2 (stereo not given) | -1.22%
O=C(NCc1nnc2n1CCCC2)c1ccc(C2CCCO2)s1 (stereo not given) | -8.64%
CN(CCNC(=O)Nc1ccn(C)n1)Cc1ccc(F)cc1 | 3.18%
CC(C)c1ccccc1OCCNC(=O)N1CCC(CC(N)=O)CC1 | -3.47%
Cc1cccc(C)c1Nc1noc2c1CN(C(=O)c1c[nH]nc1C)CC2 | 6.37%
CCc1cc(CNC(=O)c2cc(NC(=O)C(C)C)ccc2Cl)[nH]n1 | 0.911%
Cc1noc(CCCC(=O)N2CCNC(=O)C2)n1 | -2.32%
O=C(NCc1csc(Br)c1)Nc1cn[nH]c1 | -3.79%
O=C(c1coc(-c2ccccc2)n1)N1CCS(=O)(=O)CC1 | 0.626%
CC(CN1CCOC1=O)NC(=O)c1ccccc1Oc1ccccc1 (stereo not given) | 8.72%
COc1ccc(Cc2nnc(NC(=O)C3CC34CCC4)s2)cc1OC (stereo not given) | 4.1%
O=C(C1CC(c2ccccc2)=NO1)N1CCc2ccccc21 (stereo not given) | 13.9%
CNC(=O)C1CCN(c2ncnc3c2CCN(C(=O)C2CC2)C3)C1 (stereo not given) | 2.51%
CCSCC(C)NCc1ccccc1-n1ccnc1 (stereo not given) | 7.25%
c1ccc(C2CN(C3CC3)CC3(CCN(Cc4cscn4)CC3)C2)cc1 (stereo not given) | 4.81%
CC(C)C1CCCN1C(=O)Nc1ccc(=O)n(C)c1 (stereo not given) | 56.6%
CC(C)Cc1noc(CN(C)C2CCCC2)n1 | 10.7%
CCn1nc(C)c(C(=O)N2C[C@@H](CN(C)C)[C@@H](CO)C2)c1C | -14.6%
CCNc1ncc(CN2CCOC(Cc3cccc(OC)c3)C2)cn1 (stereo not given) | 0.956%
Cc1noc(-c2ccc(N(C)Cc3cccnc3)nc2)n1 | -3.84%

SMILES | Percent Effect
COCCC(C)NCc1ccccc1-n1ccnc1 (stereo not given) | -0.71%
Cc1cc(C)c2[nH]c(C(=O)NCCN3CCOC3=O)c(C)c2c1 | 16.4%
O=C(CC1CCc2ccccc21)NC1(C(=O)O)CCCC1 (stereo not given) | -6.64%
O=c1[nH]nc(C2CC2)n1-c1cccc(Cl)c1 | -10.6%
COc1ccccc1OCCc1nnc(NC(=O)C2CC23CCC3)s1 (stereo not given) | 8.73%
CC(C(=O)N1CCCCC1)N1CCN(c2ncc(Cl)cn2)CC1 (stereo not given) | -3.64%
CCOC(=O)c1n[nH]cc1CN1CCOC(Cc2ccccc2)C1 (stereo not given) | -0.201%
O=C(O)CCc1cc2n(n1)CCCN(C(=O)c1ccc(Cl)s1)C2 | 2.58%
CCC(C)C(=O)N(C)Cc1cc(F)ccc1N1CCC(OC)CC1 (stereo not given) | 8.71%
CCc1nc(C)c(CN2CCOC(CCCC(C)C)C2)[nH]1 (stereo not given) | -6.7%
CCOc1ccc(NC(=O)NCCS(=O)(=O)CC)cc1C | -0.616%
CC(c1nnc(-c2ccccc2)o1)N1CCC(Nc2ccccc2)CC1 (stereo not given) | 4.64%
Cc1ccnc(C2CCN(CCCOc3ccccc3F)C2)n1 (stereo not given) | 6.41%
Cc1nc(C)n(CC2CCCN2c2ncnc3sc(C)c(C)c23)n1 (stereo not given) | -3.96%
CC1(C)CC(CN2CCC3(CCC(=O)N(C4CCC4)C3)CC2)CCO1 (stereo not given) | -1.15%
CC(=O)c1cnc(NCCN2CCCC2)nc1C | -8.98%
CC(C(=O)N1CCCC1)N1CCN(c2ncc(Cl)cn2)CC1 (stereo not given) | -1.02%
COC(=O)c1ccc(N(C(=O)c2cscn2)C(C)C)c(C)c1 | -0.314%
Cc1nn(C2CCCCC2)c2nc(C(C)(C)CN3CCOCC3)[nH]c12 | 12%
CCN(CC)S(=O)(=O)N1CCCC(c2ncc3c(n2)CCN(C)C3)C1 (stereo not given) | -4.24%

— ChEMBL document CHEMBL3988442, “University of Dundee, Small-Polar-MMV Screening Library” (2021)
